For assay [1], the target named is Glycogen synthase kinase-3 beta (Homo sapiens) (UniProt P49841). As to conditions: at 1 µM.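 Also: reported values are mean percent inhibition of GSK3B.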
Assay [2] addresses Homeodomain-interacting protein kinase 1 (Homo sapiens) (UniProt Q86Z02). As to conditions: at 0.1 µM.
Assay [3] has the same target. Particulars: at 1 µM.
Assay [4] has as its target T1, Homeodomain-interacting protein kinase 4 (Homo sapiens) (UniProt Q8NE63).
T1 sequence (whole entry): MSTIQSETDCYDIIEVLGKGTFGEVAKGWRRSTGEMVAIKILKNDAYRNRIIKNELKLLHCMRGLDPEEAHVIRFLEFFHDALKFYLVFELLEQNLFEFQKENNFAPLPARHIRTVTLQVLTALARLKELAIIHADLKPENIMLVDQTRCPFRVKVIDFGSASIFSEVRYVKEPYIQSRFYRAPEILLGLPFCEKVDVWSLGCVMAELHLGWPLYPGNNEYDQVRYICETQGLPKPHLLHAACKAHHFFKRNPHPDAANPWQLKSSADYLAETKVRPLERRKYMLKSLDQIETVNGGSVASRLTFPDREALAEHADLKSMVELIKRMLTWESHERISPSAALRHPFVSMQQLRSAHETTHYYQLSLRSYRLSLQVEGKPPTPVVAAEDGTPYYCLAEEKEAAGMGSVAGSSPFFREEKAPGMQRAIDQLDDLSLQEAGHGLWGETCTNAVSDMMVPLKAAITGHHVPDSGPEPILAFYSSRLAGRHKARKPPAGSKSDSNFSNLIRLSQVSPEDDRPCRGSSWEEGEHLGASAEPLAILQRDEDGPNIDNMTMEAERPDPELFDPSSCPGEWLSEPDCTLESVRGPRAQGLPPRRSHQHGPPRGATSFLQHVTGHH
As to conditions: at 0.1 µM.

Assay [5] has as its target T1, Homeodomain-interacting protein kinase 4 (Homo sapiens). Particulars: at 1 µM.
The target of assay [6] is Mitogen-activated protein kinase 9 (Homo sapiens) (UniProt P45984). As to conditions: at 0.1 µM.
Sequence of Mitogen-activated protein kinase 9 (Homo sapiens) (P45984 whole entry, looked up): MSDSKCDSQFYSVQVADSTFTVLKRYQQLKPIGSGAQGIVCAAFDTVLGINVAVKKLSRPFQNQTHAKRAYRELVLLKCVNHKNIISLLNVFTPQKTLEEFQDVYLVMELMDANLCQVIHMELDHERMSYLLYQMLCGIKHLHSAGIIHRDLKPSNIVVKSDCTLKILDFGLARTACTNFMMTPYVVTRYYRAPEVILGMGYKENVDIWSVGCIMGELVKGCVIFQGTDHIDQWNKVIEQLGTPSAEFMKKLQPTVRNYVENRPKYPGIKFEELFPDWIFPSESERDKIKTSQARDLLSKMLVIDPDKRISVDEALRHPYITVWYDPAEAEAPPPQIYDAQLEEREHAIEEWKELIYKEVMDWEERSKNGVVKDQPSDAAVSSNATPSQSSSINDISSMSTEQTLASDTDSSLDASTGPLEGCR
Assay [7] has the same target. As to conditions: at 1 µM.
In assay [8] the target is Mitogen-activated protein kinase 1 (Homo sapiens) (UniProt P28482). Particulars: at 0.1 µM.
Sequence of Mitogen-activated protein kinase 1 (Homo sapiens) (P28482 whole entry): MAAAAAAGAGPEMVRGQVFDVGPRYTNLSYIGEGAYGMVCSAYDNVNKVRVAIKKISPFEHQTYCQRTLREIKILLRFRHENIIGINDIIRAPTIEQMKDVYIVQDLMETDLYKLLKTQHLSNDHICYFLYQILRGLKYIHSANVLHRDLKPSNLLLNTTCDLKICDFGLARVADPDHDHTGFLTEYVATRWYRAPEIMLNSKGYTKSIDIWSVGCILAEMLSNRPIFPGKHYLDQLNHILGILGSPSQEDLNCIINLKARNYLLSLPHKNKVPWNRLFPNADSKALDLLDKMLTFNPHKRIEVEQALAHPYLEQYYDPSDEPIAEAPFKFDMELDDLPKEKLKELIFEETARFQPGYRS
Assay [9] shares this target. Particulars: at 1 µM.
The target of assay [10] is Mitogen-activated protein kinase 3 (Homo sapiens) (UniProt P27361). As to conditions: at 0.1 µM.
Sequence of Mitogen-activated protein kinase 3 (Homo sapiens) (P27361 whole entry): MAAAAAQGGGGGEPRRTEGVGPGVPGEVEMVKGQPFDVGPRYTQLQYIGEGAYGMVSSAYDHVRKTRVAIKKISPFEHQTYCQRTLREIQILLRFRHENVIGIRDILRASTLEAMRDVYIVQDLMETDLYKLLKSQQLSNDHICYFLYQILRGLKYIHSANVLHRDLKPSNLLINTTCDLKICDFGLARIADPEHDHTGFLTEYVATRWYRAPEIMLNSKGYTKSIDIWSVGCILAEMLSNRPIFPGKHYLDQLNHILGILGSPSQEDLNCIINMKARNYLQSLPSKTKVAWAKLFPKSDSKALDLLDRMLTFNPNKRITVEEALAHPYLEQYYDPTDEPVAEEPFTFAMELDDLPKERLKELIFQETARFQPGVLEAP
The target is the same in assay [11]. Particulars: at 1 µM.
The target in assay [12] is SRSF protein kinase 3 (Homo sapiens) (UniProt Q9UPE1). Particulars: at 0.1 µM.
Sequence of SRSF protein kinase 3 (Homo sapiens) (Q9UPE1 whole entry): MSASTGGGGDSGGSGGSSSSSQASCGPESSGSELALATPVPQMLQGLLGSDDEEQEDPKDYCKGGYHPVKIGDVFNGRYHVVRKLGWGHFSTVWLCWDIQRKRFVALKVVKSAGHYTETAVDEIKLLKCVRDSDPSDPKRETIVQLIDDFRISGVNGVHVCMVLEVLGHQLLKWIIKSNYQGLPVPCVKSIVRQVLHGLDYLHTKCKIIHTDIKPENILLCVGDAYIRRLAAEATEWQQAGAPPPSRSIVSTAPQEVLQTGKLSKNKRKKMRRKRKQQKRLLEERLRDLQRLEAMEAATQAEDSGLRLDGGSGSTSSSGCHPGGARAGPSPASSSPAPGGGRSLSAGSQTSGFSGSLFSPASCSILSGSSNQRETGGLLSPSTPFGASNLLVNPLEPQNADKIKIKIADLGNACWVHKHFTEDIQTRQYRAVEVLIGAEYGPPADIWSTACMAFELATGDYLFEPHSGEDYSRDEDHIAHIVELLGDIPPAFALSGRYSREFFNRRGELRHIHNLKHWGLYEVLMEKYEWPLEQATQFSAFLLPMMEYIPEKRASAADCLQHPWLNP
The target is the same in assay [13]. Particulars: at 1 µM.
In assay [14] the target is Mitogen-activated protein kinase 14 (Homo sapiens) (UniProt Q16539). As to conditions: at 0.1 µM.
Sequence of Mitogen-activated protein kinase 14 (Homo sapiens) (Q16539 whole entry): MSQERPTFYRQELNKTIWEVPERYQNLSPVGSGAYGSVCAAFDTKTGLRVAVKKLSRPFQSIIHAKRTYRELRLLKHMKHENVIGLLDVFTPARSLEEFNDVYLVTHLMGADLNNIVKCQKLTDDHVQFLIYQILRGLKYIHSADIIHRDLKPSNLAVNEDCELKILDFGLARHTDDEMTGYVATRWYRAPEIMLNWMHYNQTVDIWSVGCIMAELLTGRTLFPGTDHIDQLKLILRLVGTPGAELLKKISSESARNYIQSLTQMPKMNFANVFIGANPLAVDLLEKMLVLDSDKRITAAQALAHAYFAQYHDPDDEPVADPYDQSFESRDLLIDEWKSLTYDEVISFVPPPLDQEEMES
For assay [15] the target is unchanged. Particulars: at 1 µM.
Assay [16] addresses Mitogen-activated protein kinase 11 (Homo sapiens) (UniProt Q15759). Particulars: at 0.1 µM.
For assay [17] the target is unchanged. Particulars: at 1 µM.
For assay [18], the target named is T2, Mitogen-activated protein kinase 13 (Homo sapiens) (UniProt O15264).
T2 sequence (whole entry): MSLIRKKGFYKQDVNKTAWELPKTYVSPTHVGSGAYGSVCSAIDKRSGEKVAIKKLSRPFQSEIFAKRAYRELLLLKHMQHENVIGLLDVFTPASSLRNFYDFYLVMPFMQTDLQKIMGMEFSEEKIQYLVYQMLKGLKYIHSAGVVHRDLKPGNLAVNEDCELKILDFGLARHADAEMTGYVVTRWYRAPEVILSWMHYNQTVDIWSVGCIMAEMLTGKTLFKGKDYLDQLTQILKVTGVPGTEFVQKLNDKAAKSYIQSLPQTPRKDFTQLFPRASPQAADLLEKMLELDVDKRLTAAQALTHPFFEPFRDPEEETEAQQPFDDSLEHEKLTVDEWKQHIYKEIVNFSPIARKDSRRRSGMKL
Particulars: at 0.1 µM.

The target in assay [19] is T2, Mitogen-activated protein kinase 13 (Homo sapiens). As to conditions: at 1 µM.
Assay [20] concerns the target T3, Mitogen-activated protein kinase 12 (Homo sapiens) (UniProt P53778).
T3 sequence (whole entry): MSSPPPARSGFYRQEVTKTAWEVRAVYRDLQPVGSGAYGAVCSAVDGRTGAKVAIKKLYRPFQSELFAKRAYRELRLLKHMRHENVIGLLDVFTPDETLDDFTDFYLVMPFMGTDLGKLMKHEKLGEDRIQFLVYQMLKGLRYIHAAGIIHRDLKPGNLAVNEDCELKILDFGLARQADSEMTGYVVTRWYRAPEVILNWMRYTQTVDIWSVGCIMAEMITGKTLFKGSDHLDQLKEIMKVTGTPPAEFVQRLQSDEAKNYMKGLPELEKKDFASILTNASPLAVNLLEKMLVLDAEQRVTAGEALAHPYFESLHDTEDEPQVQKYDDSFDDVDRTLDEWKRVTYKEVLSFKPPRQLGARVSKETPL
Particulars: at 0.1 µM.

What is called inhibition is the relative decrease from the control value, in per cent.

Sequence of Mitogen-activated protein kinase 11 (Homo sapiens) (Q15759 whole entry): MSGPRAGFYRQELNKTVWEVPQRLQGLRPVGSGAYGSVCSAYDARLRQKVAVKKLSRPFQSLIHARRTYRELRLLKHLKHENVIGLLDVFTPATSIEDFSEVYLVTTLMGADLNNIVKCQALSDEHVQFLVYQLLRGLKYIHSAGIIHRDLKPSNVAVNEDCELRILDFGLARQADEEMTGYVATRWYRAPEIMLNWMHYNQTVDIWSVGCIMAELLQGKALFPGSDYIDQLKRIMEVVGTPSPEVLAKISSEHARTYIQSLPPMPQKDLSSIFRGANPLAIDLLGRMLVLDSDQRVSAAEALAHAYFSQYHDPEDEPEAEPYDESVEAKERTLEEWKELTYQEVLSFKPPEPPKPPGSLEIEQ
Sequence of Homeodomain-interacting protein kinase 1 (Homo sapiens) (Q86Z02 whole entry, looked up): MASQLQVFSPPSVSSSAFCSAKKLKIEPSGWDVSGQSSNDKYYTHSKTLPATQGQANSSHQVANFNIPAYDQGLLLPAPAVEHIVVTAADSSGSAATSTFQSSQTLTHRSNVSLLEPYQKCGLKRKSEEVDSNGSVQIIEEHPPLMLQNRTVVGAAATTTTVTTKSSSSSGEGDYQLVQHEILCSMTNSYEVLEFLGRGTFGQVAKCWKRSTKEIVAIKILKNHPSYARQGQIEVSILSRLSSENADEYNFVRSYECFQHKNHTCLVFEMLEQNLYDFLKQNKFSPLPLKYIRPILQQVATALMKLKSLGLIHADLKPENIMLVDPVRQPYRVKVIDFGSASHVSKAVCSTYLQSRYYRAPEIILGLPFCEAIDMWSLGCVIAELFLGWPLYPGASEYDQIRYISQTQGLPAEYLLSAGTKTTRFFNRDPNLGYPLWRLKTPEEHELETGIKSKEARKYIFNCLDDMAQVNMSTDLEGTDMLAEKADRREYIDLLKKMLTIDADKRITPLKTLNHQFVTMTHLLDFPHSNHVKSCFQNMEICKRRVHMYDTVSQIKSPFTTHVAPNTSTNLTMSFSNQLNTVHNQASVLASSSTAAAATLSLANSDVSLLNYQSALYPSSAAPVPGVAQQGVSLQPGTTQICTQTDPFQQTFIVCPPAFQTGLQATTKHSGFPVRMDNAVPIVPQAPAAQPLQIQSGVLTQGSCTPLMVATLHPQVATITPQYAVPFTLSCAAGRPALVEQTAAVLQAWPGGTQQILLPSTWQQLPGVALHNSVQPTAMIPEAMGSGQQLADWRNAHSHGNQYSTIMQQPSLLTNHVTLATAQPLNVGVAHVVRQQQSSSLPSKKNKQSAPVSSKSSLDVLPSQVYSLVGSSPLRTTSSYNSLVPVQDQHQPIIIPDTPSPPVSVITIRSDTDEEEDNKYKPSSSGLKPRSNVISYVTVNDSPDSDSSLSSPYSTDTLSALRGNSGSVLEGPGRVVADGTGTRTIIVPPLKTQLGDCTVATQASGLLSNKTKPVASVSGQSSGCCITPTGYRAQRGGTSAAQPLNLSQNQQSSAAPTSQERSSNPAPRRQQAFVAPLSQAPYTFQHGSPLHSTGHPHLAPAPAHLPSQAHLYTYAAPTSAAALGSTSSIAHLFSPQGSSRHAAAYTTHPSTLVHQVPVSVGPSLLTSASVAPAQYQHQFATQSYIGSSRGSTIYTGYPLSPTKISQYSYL
Sequence of Glycogen synthase kinase-3 beta (Homo sapiens) (P49841 whole entry, looked up): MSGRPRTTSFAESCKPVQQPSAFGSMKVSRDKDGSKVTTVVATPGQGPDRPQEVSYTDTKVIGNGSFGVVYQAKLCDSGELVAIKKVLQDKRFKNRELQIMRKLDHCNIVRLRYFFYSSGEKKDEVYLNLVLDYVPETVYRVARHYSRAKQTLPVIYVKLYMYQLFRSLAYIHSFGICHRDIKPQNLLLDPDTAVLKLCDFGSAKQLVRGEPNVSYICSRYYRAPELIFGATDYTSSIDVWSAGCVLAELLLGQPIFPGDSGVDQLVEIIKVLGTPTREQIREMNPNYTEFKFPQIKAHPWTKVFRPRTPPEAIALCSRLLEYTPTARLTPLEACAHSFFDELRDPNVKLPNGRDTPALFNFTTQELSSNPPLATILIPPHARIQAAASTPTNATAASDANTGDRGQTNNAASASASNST

As for `COc1ccc2cc(-c3c(-c4ccncc4)nc(-c4ccc([S+](C)[O-])cc4C)n3C)ccc2c1` (stereo not given), the inhibition in [1] is 14.7%; in [2], 3.05%; in [3], 6.01%; in [4], 2.25%; in [5], 5.99%; in assay [6], 0.79%. In addition, the inhibition in assay [7] was 8.03%; in [8], -0.46%; in assay [9] it was -2.44%; in [10], 0.3%; in assay [11], 0.97%; in assay [12] it was -0.41%. In addition, the inhibition is 0.96% in assay [13]; 8.81% in assay [14]; 8.45% in [15]; -1.91% in assay [16]; 9.09% in [17]; 0.73% in [18]. Also, the inhibition in [19] was -0.19%; in assay [20] it was -2.44%.
`COC(=O)Nc1nc2ccc(Sc3ccc(NC(=O)Nc4cc(C(F)(F)F)ccc4F)cc3)cc2[nH]1`: the inhibition turned out to be 1.89% in assay [1]; 1.74% in assay [2]; 3.89% in [3]; 3.14% in assay [4]; 25.5% in assay [5]; 33.9% in [6]. The inhibition was 6.37% in assay [7]; -0.51% in assay [8]; -0.71% in [9]; 1.68% in assay [10]; 1.55% in assay [11]; 0.07% in assay [12]. Further, the inhibition in assay [13] amounted to 8.97%; in assay [14], 5.88%; in assay [15], 39.3%; in [16], 3.62%; in assay [17], 34.3%; in assay [18], 1.98%. The inhibition was determined as 2.44% in assay [19] and 0.78% in [20].
With `CCC(=O)Nc1ccc(C)c(-c2ccc(C(=O)NCC3CC3)cc2)c1`, the inhibition is 2.31% in assay [1]; -3.16% in assay [2]; -2.43% in [3]; 0.11% in assay [4]; 0.55% in [5]; 2.92% in [6]. The inhibition in assay [7] is 4.2%; in [8] it was 4.32%; in assay [9], 4.25%; in assay [10], 2.94%; in [11], 1.57%; in assay [12], -1.41%. Further, the inhibition was -1.57% in assay [13]; 20.1% in assay [14]; 62.9% in [15]; 6.54% in assay [16]; 36.8% in [17]; 3.68% in assay [18]. For the same compound, the inhibition in assay [19] worked out at 3.22%; in assay [20], 2.95%.
On to `c1ccc(-c2n[nH]cc2-c2ccnc(-c3ccc(OCCN4CCOCC4)cc3)c2)nc1`, for which the inhibition in assay [1] was 5.85%; in assay [2], 0.91%; in assay [3], 2.07%; in assay [4] it was 3.43%; in [5], 5.51%; in assay [6] it was 0.62%. For the same compound, the inhibition in assay [7] was 5.45%; in [8] it was -2.8%; in assay [9], -3.16%; in [10], -0.63%; in [11] it was -2.62%; in assay [12] it was 2.38%. For the same compound, the inhibition in [13] is 0.78%; in [14] it was 3.12%; in [15], 28.9%; in [16], -0.65%; in [17], 5.15%; in [18] it was 5.65%. For the same compound, the inhibition in [19] is -0.43%; in [20], 3.09%.
`COc1cc(Nc2ncc3c(C)nc(-c4cccc(Oc5ccccc5)c4)n3n2)cc(OC)c1OC`: the inhibition in [1] came to 0.75%; in assay [2] it was 0.25%; in assay [3] it was 10.8%; in assay [4] it was 2.78%; in [5], 7.44%; in assay [6] it was 2.43%. Besides, the inhibition in assay [7] stood at 4.03%; in assay [8], 2.11%; in assay [9] it was 8.58%; in assay [10], 4.14%; in assay [11], 5.07%; in assay [12], 0.17%. The inhibition was 1.56% in assay [13]; 0.66% in [14]; 4.12% in assay [15]; 0.51% in [16]; 4.42% in assay [17]; 0.98% in [18]. Moreover, the values for the inhibition in assay [19] and in assay [20] were 2.5% and 0.18%, respectively.
In the case of `CS(=O)(=O)CCNCc1cc(-c2cc3c(Nc4ccc(OCc5cccc(F)c5)c(Cl)c4)ncnc3s2)cs1`, the inhibition in assay [1] is 1.78%; in assay [2], -2.22%; in assay [3], -1.08%; in [4] it was -0.67%; in [5], 1.29%; in assay [6] it was 3.11%. For the same compound, the inhibition was found to be 7.13% in assay [7]; 5.61% in assay [8]; 7.79% in [9]; 4.58% in assay [10]; 4.92% in [11]; 0.81% in [12]. The inhibition is -0.39% in assay [13]; 7.29% in assay [14]; 8.32% in [15]; 1.8% in assay [16]; 3.36% in assay [17]; 5.45% in [18]. Also, the inhibition in [19] amounted to 6.67%; in assay [20] it was 4.58%.

(Values after ChEMBL document CHEMBL1961873, “Compounds: GSK PKIS; Assays: Nanosyn kinase panel” (2012).)
